Measured values: PubChem BioAssay (NCI)
About 79,000 compounds went through this panel and 15% of them were active in at least one assay; those are over-represented in the sample as a whole. Unmarked numbers belong to inactive results. Calls of active or inactive are those of the source. No stated cut-off is given here; in the data, active means growth inhibition above about 70%; inactive means the rest.

Experiments:
[1] = NCI Yeast Anticancer Drug Screen. Data for the rad52 strain (AID 147);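 further: 0% = growth of vehicle-treated control cultures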; conditions: S. cerevisiae rad52 mutant growth inhibition, stronger effect = higher value
How it was run: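 Inhibition of yeast growth, referenced to vehicle controls, was the measured output for a strain with defective DNA damage repair.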

[2] = NCI Yeast Anticancer Drug Screen. Data for the wt1 strain (AID 149);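 further: 0% = growth of vehicle-treated wt1 cultures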; conditions: S. cerevisiae wt1 strain (SPY 50644) growth inhibition, stronger effect = higher value
How it was run: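 Yeast wt1 strain exposed to compounds; growth inhibition measured relative to vehicle-treated controls.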

[3] = NCI Yeast Anticancer Drug Screen. Data for the rad50EPP+ strain (AID 151);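 further: 0% = growth of vehicle-treated control cultures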; conditions: S. cerevisiae rad50 mutant strain, stronger effect = higher value
How it was run: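 Genetically defined yeast (rad50EPP+, DNA damage repair alteration) is grown with compound, and inhibition of growth is expressed relative to vehicle-treated controls.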

[4] = NCI Yeast Anticancer Drug Screen. Data for the mgt1 strain (AID 153); conditions: S. cerevisiae mgt1 mutant growth inhibition, stronger effect = higher value
How it was run: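 In the mgt1 strain, test compounds were added and growth inhibition was determined relative to vehicle-treated controls.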

[5] = NCI Yeast Anticancer Drug Screen. Data for the rad50 strain (AID 155);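 further: 0% = growth of vehicle-only cultures of the same strain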; conditions: S. cerevisiae rad50 strain growth inhibition, stronger effect = higher value
How it was run: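 Yeast carrying a defined DNA repair defect were exposed to test compounds, and growth was compared with vehicle-treated controls to give percent inhibition.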

[6] = NCI Yeast Anticancer Drug Screen. Data for the mec2-1 strain (AID 157); conditions: S. cerevisiae mec2-1 strain, stronger effect = higher value
How it was run: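 Each compound was tested on mec2-1 yeast, a strain altered in DNA damage repair or cell cycle control. Growth inhibition is reported relative to vehicle.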

[7] = NCI Yeast Anticancer Drug Screen. Data for the rad14 strain (AID 159);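 further: 0% = growth of vehicle-treated control cultures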; conditions: S. cerevisiae rad14 strain growth inhibition, stronger effect = higher value
How it was run: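 Yeast cells carrying a defined DNA-repair defect were exposed to compounds, and growth inhibition was calculated relative to vehicle-treated control cultures.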

[8] = NCI Yeast Anticancer Drug Screen. Data for the sgs1 mgt1 strain (AID 161);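 further: 0% = growth of cultures given vehicle only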; conditions: S. cerevisiae sgs1 mgt1 strain, stronger effect = higher value
How it was run: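 Inhibition of yeast growth, normalised to vehicle-treated controls, is reported for a strain bearing genetic alterations in DNA damage repair.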

[9] = NCI Yeast Anticancer Drug Screen. Data for the CLN2oe strain (AID 163);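 further: 0% = growth of vehicle-only control cultures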; conditions: S. cerevisiae CLN2oe strain, stronger effect = higher value
How it was run: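 First, the altered yeast strain was treated with each compound; second, its growth was measured; finally, inhibition was derived by comparison with vehicle controls.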

[10] = NCI Yeast Anticancer Drug Screen. Data for the cln2 rad14 strain (AID 165);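 further: 0% = growth equal to vehicle treated cultures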; conditions: S. cerevisiae cln2 rad14 strain, stronger effect = higher value
How it was run: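 Test compounds were added to cln2 rad14 yeast cultures; inhibition of growth was then determined by comparison with vehicle treatment.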

[11] = NCI Yeast Anticancer Drug Screen. Data for the bub3 strain (AID 167); conditions: S. cerevisiae bub3 mutant strain, stronger effect = higher value
How it was run: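 Compounds were applied to a genetically altered yeast strain carrying a cell-cycle control defect. Growth inhibition was scored against vehicle-treated controls.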

[12] = NCI Yeast Anticancer Drug Screen. Data for the wt2 strain (AID 169);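 further: 0% = growth of vehicle-treated yeast cultures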; conditions: S. cerevisiae wt2 strain growth inhibition, stronger effect = higher value
How it was run: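 The panel's yeast strains carry defined changes in DNA repair or cell cycle genes. Each strain is grown with compound, and growth loss is scored relative to vehicle.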

[13] = NCI Yeast Anticancer Drug Screen. Data for the mlh1 strain (AID 171);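 further: 0% = growth of vehicle-treated control cultures of the same strain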; conditions: S. cerevisiae mlh1 strain growth inhibition, stronger effect = higher value
How it was run: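 Inhibition values reflect reduced yeast growth in the presence of compound, referenced to vehicle controls, using a strain chosen for its alteration in DNA repair or cell cycle control.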

[14] = NCI Yeast Anticancer Drug Screen. Data for the sgs1 strain (AID 173);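 further: 0% = growth of vehicle-only control cultures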; conditions: S. cerevisiae sgs1 mutant, stronger effect = higher value
How it was run: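 Vehicle-treated cultures served as reference for growth inhibition of a yeast strain altered in DNA damage repair or cell cycle control after compound exposure.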

[15] = NCI Yeast Anticancer Drug Screen. Data for the mlh1 rad18 strain (AID 175); conditions: S. cerevisiae mlh1 rad18 strain growth inhibition, stronger effect = higher value
How it was run: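 Inhibition values reflect reduced growth of mutant yeast versus vehicle-treated controls following compound exposure; the mutations affect DNA damage repair.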

[16] = NCI Yeast Anticancer Drug Screen. Data for the rad18 strain (AID 177); conditions: S. cerevisiae rad18 mutant growth inhibition, stronger effect = higher value
How it was run: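 Steps: expose repair-mutant yeast to compound; measure growth; express as inhibition relative to vehicle control.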

[17] = at 5.0 µM (retest, dose inferred, filed as 0.5)
[18] = at 50.0 µM (retest, dose inferred, filed as 5.0)

Question: Which growth inhibition ([1]; at 1.2 µM) does the source give for `COC1C=COC2(C)Oc3c(C)c(O)c4c(c3C2=O)/C(=N/C2CCC(O)OC2C)C=C(NC(=O)/C(C)=C\C(=O)C2CC2C(O)C(C)C(O)C(C)C(OC(C)=O)C1C)C4=O` (stereo not drawn) here?
Answer: Its growth inhibition is 0%.

Question: What about the growth inhibition ([1]; at 3.7 µM) of the same molecule?
Answer: Its growth inhibition is -2%.

Question: And the growth inhibition ([1]; at 11.0 µM)?
Answer: Its growth inhibition is -4%.

Question: What about the growth inhibition ([1]; at 33.0 µM) of the same molecule?
Answer: Its growth inhibition is 17%.

Question: And the growth inhibition ([1]; at 100.0 µM)?
Answer: Its growth inhibition is 92% (active).

Question: And the growth inhibition ([2]; at 1.2 µM)?
Answer: The growth inhibition was 0%.

Question: What about the growth inhibition ([2]; at 3.7 µM) of the same molecule?
Answer: Its growth inhibition is 0%.

Question: What about the growth inhibition ([2]; at 11.0 µM) of the same molecule?
Answer: The growth inhibition was 1%.

Question: And the growth inhibition ([2]; at 33.0 µM)?
Answer: Its growth inhibition is -1%.

Question: And the growth inhibition ([2]; at 100.0 µM)?
Answer: Its growth inhibition is 11%.

Question: And the growth inhibition ([3]; at 1.2 µM)?
Answer: The growth inhibition was -2%.

Question: And the growth inhibition ([3]; at 3.7 µM)?
Answer: Its growth inhibition is -10%.

Question: And the growth inhibition ([3]; at 11.0 µM)?
Answer: The growth inhibition was -14%.

Question: What about the growth inhibition ([3]; at 33.0 µM) of the same molecule?
Answer: Its growth inhibition is -7%.

Question: And the growth inhibition ([3]; at 100.0 µM)?
Answer: Its growth inhibition is -6%.

Question: And the growth inhibition ([4]; at 1.2 µM)?
Answer: Its growth inhibition is 0%.

Question: And the growth inhibition ([4]; at 3.7 µM)?
Answer: The growth inhibition was -4%.

Question: What about the growth inhibition ([4]; at 11.0 µM) of the same molecule?
Answer: The growth inhibition was -1%.

Question: What about the growth inhibition ([4]; at 33.0 µM) of the same molecule?
Answer: The growth inhibition was 29%.

Question: What about the growth inhibition ([4]; at 100.0 µM) of the same molecule?
Answer: The growth inhibition was 80% (active).

Question: What about the growth inhibition ([5]; at 1.2 µM) of the same molecule?
Answer: Its growth inhibition is -2%.

Question: And the growth inhibition ([5]; at 3.7 µM)?
Answer: Its growth inhibition is -3%.

Question: And the growth inhibition [5, 17]?
Answer: The growth inhibition was -16%.

Question: What about the growth inhibition ([5]; at 11.0 µM) of the same molecule?
Answer: The growth inhibition was -2%.

Question: What about the growth inhibition ([5]; at 33.0 µM) of the same molecule?
Answer: The growth inhibition was 10%.

Question: What about the growth inhibition [5, 18] of the same molecule?
Answer: Its growth inhibition is 37%.

Question: And the growth inhibition ([5]; at 50.0 µM)?
Answer: The growth inhibition was 9.3%.

Question: And the growth inhibition ([5]; at 100.0 µM)?
Answer: The growth inhibition was 90% (active).

Question: What about the growth inhibition ([6]; at 1.2 µM) of the same molecule?
Answer: The growth inhibition was 0%.

Question: And the growth inhibition ([6]; at 3.7 µM)?
Answer: The growth inhibition was 0%.

Question: What about the growth inhibition [6, 17] of the same molecule?
Answer: The growth inhibition was 2%.

Question: And the growth inhibition ([6]; at 11.0 µM)?
Answer: Its growth inhibition is -6%.

Question: And the growth inhibition ([6]; at 33.0 µM)?
Answer: The growth inhibition was 1%.

Question: What about the growth inhibition [6, 18] of the same molecule?
Answer: The growth inhibition was 27%.

Question: And the growth inhibition ([6]; at 50.0 µM)?
Answer: The growth inhibition was 30.6%.

Question: And the growth inhibition ([6]; at 100.0 µM)?
Answer: The growth inhibition was 92% (active).

Question: What about the growth inhibition ([7]; at 1.2 µM) of the same molecule?
Answer: The growth inhibition was -4%.

Question: And the growth inhibition ([7]; at 3.7 µM)?
Answer: The growth inhibition was -4%.

Question: And the growth inhibition ([7]; at 11.0 µM)?
Answer: Its growth inhibition is -3%.

Question: What about the growth inhibition ([7]; at 33.0 µM) of the same molecule?
Answer: The growth inhibition was 16%.

Question: What about the growth inhibition ([7]; at 100.0 µM) of the same molecule?
Answer: Its growth inhibition is 87% (active).

Question: And the growth inhibition [8, 17]?
Answer: Its growth inhibition is -6%.

Question: What about the growth inhibition [8, 18] of the same molecule?
Answer: The growth inhibition was 56%.

Question: What about the growth inhibition ([8]; at 50.0 µM) of the same molecule?
Answer: The growth inhibition was 33.5%.

Question: And the growth inhibition ([9]; at 1.2 µM)?
Answer: Its growth inhibition is -11%.

Question: What about the growth inhibition ([9]; at 3.7 µM) of the same molecule?
Answer: Its growth inhibition is -11%.

Question: And the growth inhibition ([9]; at 11.0 µM)?
Answer: The growth inhibition was -8%.

Question: What about the growth inhibition ([9]; at 33.0 µM) of the same molecule?
Answer: Its growth inhibition is 3%.

Question: And the growth inhibition ([9]; at 100.0 µM)?
Answer: Its growth inhibition is 53%.

Question: What about the growth inhibition [10, 17] of the same molecule?
Answer: The growth inhibition was 15%.

Question: And the growth inhibition [10, 18]?
Answer: Its growth inhibition is 57%.

Question: And the growth inhibition ([10]; at 50.0 µM)?
Answer: Its growth inhibition is 81.4% (active).

Question: What about the growth inhibition ([11]; at 1.2 µM) of the same molecule?
Answer: The growth inhibition was -6%.

Question: And the growth inhibition ([11]; at 3.7 µM)?
Answer: Its growth inhibition is -6%.

Question: What about the growth inhibition [11, 17] of the same molecule?
Answer: Its growth inhibition is -19%.

Question: What about the growth inhibition ([11]; at 11.0 µM) of the same molecule?
Answer: Its growth inhibition is -2%.

Question: What about the growth inhibition ([11]; at 33.0 µM) of the same molecule?
Answer: Its growth inhibition is -5%.

Question: What about the growth inhibition [11, 18] of the same molecule?
Answer: Its growth inhibition is 7%.

Question: What about the growth inhibition ([11]; at 50.0 µM) of the same molecule?
Answer: The growth inhibition was 23.4%.

Question: What about the growth inhibition ([11]; at 100.0 µM) of the same molecule?
Answer: Its growth inhibition is 91% (active).

Question: What about the growth inhibition ([12]; at 1.2 µM) of the same molecule?
Answer: The growth inhibition was -1%.

Question: What about the growth inhibition ([12]; at 3.7 µM) of the same molecule?
Answer: The growth inhibition was 1%.

Question: And the growth inhibition ([12]; at 11.0 µM)?
Answer: Its growth inhibition is 0%.

Question: What about the growth inhibition ([12]; at 33.0 µM) of the same molecule?
Answer: Its growth inhibition is 28%.

Question: And the growth inhibition ([12]; at 100.0 µM)?
Answer: Its growth inhibition is 94% (active).

Question: What about the growth inhibition ([13]; at 1.2 µM) of the same molecule?
Answer: Its growth inhibition is 3%.

Question: What about the growth inhibition ([13]; at 3.7 µM) of the same molecule?
Answer: The growth inhibition was 1%.

Question: And the growth inhibition ([13]; at 11.0 µM)?
Answer: The growth inhibition was -1%.

Question: What about the growth inhibition ([13]; at 33.0 µM) of the same molecule?
Answer: Its growth inhibition is 28%.

Question: What about the growth inhibition ([13]; at 100.0 µM) of the same molecule?
Answer: The growth inhibition was 73% (active).

Question: What about the growth inhibition ([14]; at 1.2 µM) of the same molecule?
Answer: Its growth inhibition is 0%.

Question: What about the growth inhibition ([14]; at 3.7 µM) of the same molecule?
Answer: The growth inhibition was -76%.

Question: What about the growth inhibition ([14]; at 11.0 µM) of the same molecule?
Answer: The growth inhibition was 3%.

Question: What about the growth inhibition ([14]; at 33.0 µM) of the same molecule?
Answer: The growth inhibition was 37%.

Question: What about the growth inhibition ([14]; at 100.0 µM) of the same molecule?
Answer: Its growth inhibition is 89% (active).

Question: And the growth inhibition [15, 17]?
Answer: Its growth inhibition is -7%.

Question: And the growth inhibition [15, 18]?
Answer: The growth inhibition was 48%.

Question: And the growth inhibition ([15]; at 50.0 µM)?
Answer: Its growth inhibition is 17.9%.

Question: And the growth inhibition ([16]; at 1.2 µM)?
Answer: The growth inhibition was 0%.

Question: And the growth inhibition ([16]; at 3.7 µM)?
Answer: The growth inhibition was 0%.

Question: What about the growth inhibition ([16]; at 11.0 µM) of the same molecule?
Answer: The growth inhibition was -4%.

Question: What about the growth inhibition ([16]; at 33.0 µM) of the same molecule?
Answer: The growth inhibition was 10%.

Question: What about the growth inhibition ([16]; at 100.0 µM) of the same molecule?
Answer: Its growth inhibition is 48%.
